Tb PGK inh: inhibitors of T. brucei phosphoglycerate kinase. 380,000 tested, 0.043% active. AID 602233. PGK/GAPDH coupled, Kinase-Glo luminescence, 60 min. Potency, µM (doses to about 57.5 µM), hits mostly inhibitors. P07378; further: nearly all actives have a fitted effect of over 60% in size
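Luminescent ATP detection (Kinase-Glo Plus) follows a 60-minute room-temperature incubation, with wells lacking PGK as controls. Buffer: 100 mM TEA (pH 7.6), 5 mM MgCl2, 0.01% Tween-20. Coupling enzyme GAPDH (100 nM final) supplies unstable 1,3-BPG in-well.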
RECQ1 inh: inhibitors of human RECQ1 DNA helicase; P46063; RECQ1 DNA unwinding, red fluorescence kinetic read; Potency, µM (doses to about 57.3 µM), usual class: inhibitors; 240,000 tested, 0.54% active; AID 2549; further: nearly all actives have a fitted effect of over 30% in size
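RECQ1T1 50 nM; forked duplex (20 bp + 30-nt ss tails) 200 nM, ATP 2 mM final; pH 8.0, 2 mM MgCl2, 2.5 ug/ml poly(dI-dC); 15 min compound preincubation; discontinuous kinetic read over 2 h at RT.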
BLM helicase inh: Bloom syndrome helicase (human) inhibition. P54132. recombinant BLM DNA unwinding, fluorescence dequenching. Potency, µM (highest dose often 56.1 µM), actives largely listed as inhibitors. 350,000 tested, 0.2% active. AID 2528; further: nearly all actives have a fitted effect of over 35% in size
GLS inh: inhibitors of human glutaminase (GLS); O94925; Potency, µM (highest dose often 45.5 µM), most hits filed as inhibitors; GLS enzymatic activity, qHTS titration; 410,000 tested, 0.21% active
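hKGA in 45 mM KH2PO4 pH 8.2, 0.02% Tween-20 with pin-transferred compounds; 1 mM L-glutamine (stock) plus glutamate oxidase/HRP/Amplex Red coupling added. Fluorescence read initially and after 30 min at RT.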
TDP1 inh: blocks human tyrosyl-DNA phosphodiesterase 1; Q9NUW8; recombinant TDP1, AlphaScreen DNA substrate cleavage; Potency, µM (highest dose often 130 µM), actives largely listed as inhibitors; 350,000 tested, 0.28% active; AID 485290; further: nearly all actives have a fitted effect of over 40% in size
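Recombinant E. coli-expressed Tdp1 (1 nM) preincubated with compound 15 min at RT, then 5'-biotin/3'-phosphotyrosine-FITC DNA substrate (15 nM) added for 5 min. AlphaScreen beads (10 ug/ml) added, 10 min RT; tyrosine-FITC cleavage read as signal loss.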
APEX1 inh: blocks human APE1 abasic DNA cleavage; P27695; recombinant APE1, TAMRA/BHQ-2 abasic DNA cleavage fluorescence; Potency, µM (series often up to 65.8 µM), hits mostly inhibitors; 350,000 tested, 0.35% active; further: nearly all actives have a fitted effect of over 55% in size
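Measures dequenching upon AP-site incision of a 5'-TAMRA/3'-BHQ-2 THF-containing duplex, 50 nM; human APE1 0.75 nM after 15 min room-temperature exposure to compound; kinetic three-point read at one-minute spacing.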
Large screens that a line does not name were inactive; ! = not active in a repeat. Sampled rows, rich in hits. Any-hit rate of the full collection: about 0.85%. The call rests on the fitted dose curve; in most records, active means well fitted curve in the direction sought with a large enough effect; inconclusive means small, poorly fitted or top-dose-only effect, or another doubt; inactive means no such curve, though single readings can be large; an effect the other way counts as inactive or inconclusive.

O=C(O)c1ccccc1-c1c2cc(I)c(=O)c(I)c-2oc2c(I)c(O)c(I)cc12	Tb PGK inh inconclusive, RECQ1 inh 22µM, BLM helicase inh 28µM, GLS inh inconclusive, APEX1 inh 25µM
C=CC1=C(C)C2=Cc3c(C=C)c(C)c4[n]3[Sn+2][n]3c(c(C)c(CCC(=O)O)c3=CC3=NC(=C4)C(C)=C3CCC(=O)O)=CC1=N2	RECQ1 inh 40µM, TDP1 inh inconclusive, APEX1 inh 8.9µM (no result: Tb PGK inh, GLS inh)
COC1C(OC(=O)/C=C/C=C/C=C/C=C/C(=O)O)CCC2(CO2)C1C1(C)OC1CC=C(C)C (configuration not stated)	none (no result: Tb PGK inh, RECQ1 inh, APEX1 inh)
COc1ccc2cc(-c3[nH]ncc3CN3CCCCO3)ccc2c1	none
CCCN(CCC)C1=N/C(=C\c2ccco2)C(=O)N1c1ccccc1	RECQ1 inh 28µM
C=C1CCN(C(C(=O)O)C(C)C)S(=O)(=O)c2ccccc21 (configuration not stated)	none (no result: Tb PGK inh, GLS inh)
CC(=O)Nc1ccc(N/C=C/C(=O)c2ccc(Cl)cc2)cc1	TDP1 inh 32µM (no result: RECQ1 inh)
CN(Cc1ccccc1)C(=O)CCS(=O)(=O)c1ccc2c(c1)oc(=O)n2C	none (no result: RECQ1 inh)
Cc1c(C(O)(c2ccccc2)c2ccccc2)[n+]2ccccc2n1C	none (no result: Tb PGK inh, RECQ1 inh, BLM helicase inh, GLS inh, APEX1 inh)
COc1ccc(-c2nc3ccc(C(=O)NCC(OC)OC)cc3nc2-c2ccc(OC)cc2)cc1	RECQ1 inh 22µM
Cn1c(=O)c2ccccc2n2c(=S)[nH]nc12	Tb PGK inh inconclusive, GLS inh 10µM (no result: RECQ1 inh)
O=C(CSc1nnc(CNC(=O)c2c(F)cccc2F)o1)NCc1ccco1	TDP1 inh 50µM, APEX1 inh 11µM (no result: RECQ1 inh)
COCCCNC(=O)/C(C#N)=C/c1ccc(OCC(=O)O)c(OC)c1	Tb PGK inh inconclusive, GLS inh 10µM
CC(C)(C)CC(=O)OCC(=O)[C@@]12OC(C)(C)O[C@@H]1C[C@H]1[C@@H]3CCC4=CC(=O)C=C[C@]4(C)[C@@]3(F)[C@@H](O)C[C@]12C	none (no result: Tb PGK inh, RECQ1 inh, BLM helicase inh, TDP1 inh, APEX1 inh)
Cc1ccc(NS(=O)(=O)c2ccc(/C=C/C(=O)O)cc2)cc1Cl	none
COC1=CC(=O)C(O)=C/C1=C\C=C\c1ccccc1	none (no result: Tb PGK inh, GLS inh)
COCCN(C(=O)c1cc2c(s1)CCC2)c1c(N)n(CC(C)C)c(=O)[nH]c1=O	GLS inh inconclusive, TDP1 inh inconclusive (no result: RECQ1 inh, BLM helicase inh)
Cc1ccc(C(=O)Nc2ccccc2C(=O)NC(Cc2ccccc2)C(=O)O)cc1 (configuration not stated)	none
Cc1ccc(S(=O)(=O)N2CC=C(c3c(C)n(C)c4ccccc34)CC2)cc1	none
COc1ccc(C2CC(c3ccccc3)Oc3cc4c(cc32)OCO4)cc1 (configuration not stated)	none (no result: Tb PGK inh, GLS inh)
CCC(=O)N1CCCc2cc(S(=O)(=O)NCc3cccs3)ccc21	none
O=C(O)c1cccc(O)c1O	none (no result: RECQ1 inh, BLM helicase inh, TDP1 inh, APEX1 inh)
c1ccc(-c2nn[nH]n2)c(Nc2cccc3c2CCCC3)c1	APEX1 inh inconclusive (no result: Tb PGK inh, GLS inh)
C/C=C(/C)C(=O)O[C@H]1C[C@@]2(C)O[C@H]2[C@@H](OC(C)=O)C2(C)CC[C@@](O)(C(C)C)C12 (some centres not stated)	none (no result: Tb PGK inh, GLS inh)
CCc1ccc2[nH]c(=O)c(CN(Cc3cccs3)Cc3nnnn3Cc3ccccc3)cc2c1	none (no result: Tb PGK inh, RECQ1 inh, BLM helicase inh, GLS inh, APEX1 inh)
N#C/C(=C\c1ccc(O)c(O)c1)C(=O)NCCCc1ccccc1	RECQ1 inh 16µM, BLM helicase inh inconclusive
CCCCCC#CCC#CCC#CCC#CCCCC(=O)O	RECQ1 inh 1.1µM!, BLM helicase inh 13µM!, APEX1 inh 2µM! (no result: Tb PGK inh, GLS inh)
CCCCn1c(=O)c2ccccc2n2c(=S)[nH]nc12	GLS inh 13µM (no result: RECQ1 inh)
O=C(Nc1cccnc1Cl)c1ccc(=O)oc1	RECQ1 inh inconclusive, APEX1 inh 32µM (no result: TDP1 inh)
COC(=O)C1CCN(C(=O)COC(=O)c2cc(-c3ccccc3)nc3ccc(OC)cc23)CC1	TDP1 inh 28µM, APEX1 inh inconclusive (no result: RECQ1 inh, BLM helicase inh)
Cc1cccc(OCC(=O)OC(C)CN2CCCCC2)c1 (configuration not stated)	TDP1 inh 35µM (no result: RECQ1 inh)
O=C(COc1ccc2c3c(c(=O)oc2c1)CCC3)Nc1ccc(CCO)cc1	TDP1 inh 40µM (no result: RECQ1 inh)
O=C(CSc1nc2ccccc2[nH]1)NCc1ccccc1	none (no result: RECQ1 inh)
CC(=O)c1c(C)oc2ccc(NS(=O)(=O)c3ccc(C)cc3)cc12	none (no result: RECQ1 inh)
CC[C@H](C)[C@H](NC(=O)[C@H](Cc1ccc(O)cc1)NC(=O)[C@H](Cc1cnc[nH]1)NC(=O)[C@H](CCCNC(=N)N)NC(=O)[C@H](CC(C)C)NC(=O)[C@H](C)NC(=O)[C@@H](N)CO)C(=O)N[C@@H](CC(N)=O)C(=O)N[C@@H](CC(C)C)C(=O)N[C@H](C(=O)N[C@H](C(=O)N[C@@H](CCCNC(=N)N)C(=O)N[C@@H](CCC(N)=O)C(=O)N[C@@H](CCCNC(=N)N)C(=O)N[C@@H](Cc1ccc(O)cc1)C(N)=O)[C@@H](C)O)[C@@H](C)CC	none (no result: Tb PGK inh, GLS inh)
N=c1c(C(=O)NCc2ccccc2)cc2c(=O)n3ccccc3nc2n1CCCN1CCOCC1	none
O=Cc1ccc(-c2ccccc2C(=O)O)o1	none
CCCCCn1c(N)c(-c2nc3ccccc3o2)c2c([N+](=O)[O-])nn(C)c(=O)c21	BLM helicase inh 16µM
Oc1cccc(O)c1O	RECQ1 inh 6.3µM, GLS inh inconclusive, TDP1 inh inconclusive, APEX1 inh 1.3µM (no result: Tb PGK inh)
O=C1OCC2OC(O)C(O)C(O)C2OC(=O)c2cc(O)c(O)c(O)c2-c2c(O)c(O)c3oc(=O)c4c(c(O)c(O)c5oc(=O)c2c3c54)-c2c1cc(O)c(O)c2O (configuration not stated)	RECQ1 inh 0.4µM, BLM helicase inh 0.71µM, TDP1 inh 0.14µM, APEX1 inh 0.035µM (no result: Tb PGK inh, GLS inh)

From PubChem BioAssay
